Test results from PubChem BioAssay (EPA / NIEHS).
“And” between values parts separate entries of the source, which are not always exact repeats. Equal entries are not always repeated. Results filed as inconclusive are left out. A structure can be active in one record and inactive in another. The source made the active and inactive calls. Rule for the calls, unless noted: active = hit-call score of the fitted dose curve at least 0.9, where 1 is the maximum; inactive = score below 0.9.

Key:
[1] = IUF_NPC2c_oligodendrocyte_migration_120hr: Leibniz Research Institute for Environmental Medicine (IUF) 120-hour Neural Progenitor Cell Migration Assay for Oligodendrocyte Migration (NPC2c) (AID 2284297);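 note: O4-positive oligodendrocyte migration distance divided by radial glia migration distance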
How it was run: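 hNPC spheres (GW 16-19 cortex), PDL/laminin, DMEM/F12 3:1 + 1% N2, 37C. Dosing day 0–5, half feed day 3, DMSO ≤0.1%. Fixed 120 h; O4 ICC + Hoechst, HCI. Readout: mean oligodendrocyte distance from sphere edge / radial glia distance.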

[2] = IUF_NPC2a_radial_glia_migration_120hr: Leibniz Research Institute for Environmental Medicine (IUF) 120-hour Neural Progenitor Cell Migration Assay for Radial Glia Migration (NPC2a) (AID 2284298)
How it was run: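 Hoechst-stained nuclei imaged at 120 h; algorithm maps sphere core by densest nuclei, sets migration edge at density threshold, gives radial glia migration distance (um) per well vs DMSO. hNPC spheres (0.3 mm), PDL/laminin, DMEM/F12 3:1 + 1% N2.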

[3] = IUF_NPC3_neuronal_differentiation_120hr: Leibniz Research Institute for Environmental Medicine (IUF) 120-hour Neuronal Differentiation Assay (NPC3) (AID 2284301)
How it was run: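 Human fetal (GW 16-19) neural progenitor spheres (0.3 mm) plated on poly-D-lysine/laminin in N2 differentiation medium, exposed 120 h at 37C with half-medium renewal day 3; 7 concentrations. TUBB3+ cells as % of Hoechst nuclei, CNN-identified; DMSO baseline.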

[4] = IUF_NPC4_neurite_length_120hr: Leibniz Research Institute for Environmental Medicine (IUF) 120-hour Neuronal Morphology Assay for Neurite Length (NPC4) (AID 2284302)
How it was run: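 Human fetal neural progenitor spheres (0.3 mm) plated on poly-D-lysine/laminin in N2 differentiation medium, exposed from day 0 for 120 h with half-medium refresh at day 3, 37C. Mean neurite length (um) of TUBB3-positive neurons from skeletonized immunostaining images; DMSO ≤0.1%.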

[5] = IUF_NPC4_neurite_area_120hr: Leibniz Research Institute for Environmental Medicine (IUF) 120-hour Neuronal Morphology Assay for Neurite Area (NPC4) (AID 2284305; active = hit-call score of the fitted dose curve at least 0.9, where 1 is the maximum)
How it was run: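 Human fetal neural progenitor spheres (0.3 mm) plated on poly-D-lysine/laminin in N2 differentiation medium, exposed 120 h (7 concentrations, DMSO ≤0.1%, half-medium refresh day 3). Fixed, TUBB3 immunostained; mean neurite area per neuron by Omnisphero skeletonization.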

[6] = IUF_NPC2-5_cell_number_120hr: Cell Number Assessment at 120 hours in the Leibniz Research Institute for Environmental Medicine (IUF) Neural Progenitor Cell Migration and Differentiation Assay (NPC2-5) (AID 2284308);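 note: count of Hoechst-stained nuclei in migration zone around plated human neural progenitor spheres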
How it was run: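 Hoechst-stained nuclei within the migration area were counted by automated high content imaging after 120 h. Single hNPC spheres differentiated on poly-D-lysine/laminin in DMEM/F12 (3:1) with 1% N2, compound present throughout, DMSO ≤0.1%.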

[7] = IUF_NPC2-5_viability_120hr: Viability Assessment at 120 hours in the Leibniz Research Institute for Environmental Medicine (IUF) Neural Progenitor Cell Migration and Differentiation Assay (NPC2-5) (AID 2284312)
How it was run: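 Human fetal neural progenitor spheres (0.3 mm) plated on poly-D-lysine/laminin in N2 differentiation medium, exposed 120 h with half-medium refresh at day 3. Viability by alamar blue resazurin fluorescence; 7 concentrations, DMSO max 0.1%.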

[8] = IUF_NPC5_oligodendrocyte_differentiation_120hr: Leibniz Research Institute for Environmental Medicine (IUF) 120-hour Oligodendrocyte Differentiation Assay (NPC5) (AID 2284304; active = hit-call score of the fitted dose curve at least 0.9, where 1 is the maximum;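 note: primary human fetal neural progenitor spheres plated to migrate and differentiate; share of O4-positive cells among Hoechst nuclei found by CNN image analysis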)
How it was run: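 hNPC spheres, fetal cortex GW 16-19; PDL/laminin, DMEM:F12 3:1 + 1% N2, 37C/5% CO2; 7 concentrations + solvent control, 5 d exposure, half-change day 3. Readout: %O4+ of Hoechst+ nuclei in migration area, CNN classification; DMSO baseline.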

[9] = VALA_TUBIPS_Antagonist_TubuleLength: VALA Sciences human iPS-derived Endothelial Tubule Formation (TUBIPS) Antagonist Assay (AID 2284313; active = hit-call score of the fitted dose curve at least 0.9, where 1 is the maximum)
How it was run: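 Cells grown 3 days with 10 ng/ml VEGF, then exposed to compounds in VEGF medium for another 3 days. After fixation, nuclear stain and CD31 immunofluorescence imaging gave mean total tubule length against 0.1% DMSO; suramin (100 uM) inhibition control.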

[10] = VALA_MIGHUV2_Bcatenin: VALA Sciences human Umbilical Vein Endothelial Cell Migration (MIGHUV) Assay, Nuclear Translocation of beta-Catenin after Recovery (AID 2284315; active = hit-call score of the fitted dose curve at least 0.9, where 1 is the maximum)
How it was run: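 HUVEC (4000 cells/well) scratch-wounded, dosed within 30 min over 6 concentrations in triplicate, recovered 24 h. After fixation, Hoechst and anti-beta-catenin immunofluorescence imaged for nuclear CTNB. Gain of signal versus 0.1% DMSO.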

[11] = read-out: Collagen IV, COL4A1 (gene 1282); assay: BSK_MyoF_CollagenIV: BioMAP Diversity Plus: MyoF Assay for Collagen IV Biomarker Activity (AID 2284247); details: primary human lung fibroblasts
How it was run: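 Steps: dose human lung fibroblasts; culture 24 h; quantify Collagen IV by ELISA; fit increase versus DMSO control. Parallel SRB total-protein staining (0.1% SRB after 10% TCA fixation, 560 nm) tracks overt cytotoxicity.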

[12] = read-out: Plasminogen activator inhibitor-1 (PAI1), SERPINE1 (gene 5054); assay: BSK_MyoF_PAI1: BioMAP Diversity Plus: MyoF Assay for Plasminogen activator inhibitor-1 (PAI1) Biomarker Activity (AID 2284256); details: primary human lung fibroblasts
How it was run: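 MyoF lung fibroblasts, human primary; compound 24 h; PAI-1 ELISA; positive-direction fit vs DMSO baseline; parallel SRB total-protein staining for cytotoxicity.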

[13] = read-out: Interleukin-8 (IL8), CXCL8 (gene 3576); assay: BSK_MyoF_IL8: BioMAP Diversity Plus: MyoF Assay for Interleukin-8 (IL8) Biomarker Activity (AID 2284261); details: primary human lung fibroblasts
How it was run: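 Lung fibroblasts (human primary) → chemical exposure → 24 h → IL-8 measured by ELISA. Signal increase scored versus DMSO control.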

Decorin, DCN (gene 1634) = assay: BSK_MyoF_Decorin: BioMAP Diversity Plus: MyoF Assay for Decorin Biomarker Activity (AID 2284265); details: primary human lung fibroblasts
How it was run: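 ELISA readout of decorin, 24 h post-dosing; primary human lung fibroblast (MyoF) culture; gain-of-signal fit vs DMSO baseline.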

[14] = BSK_MyoF_SRB: Viability Assessment in the BioMAP Diversity Plus: MyoF Assay (AID 2284267); details: primary human lung fibroblasts;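 note: total protein by SRB absorbance in parallel cultures as cytotoxicity measure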
How it was run: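 Read-out is SRB absorbance at 560 nm, reflecting total protein in parallel lung fibroblast cultures harvested 24 h after compound addition. Cells were TCA-fixed (10%) and stained with 0.1% SRB; activity is referenced to DMSO.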

[15] = read-out: Matrix Metallopeptidase 1 (MMP1), MMP1 (gene 4312); assay: BSK_MyoF_MMP1: BioMAP Diversity Plus: MyoF Assay for Matrix Metallopeptidase 1 (MMP1) Biomarker Activity (AID 2284268); details: primary human lung fibroblasts
How it was run: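 Cells: human lung fibroblasts. Exposure: 24 h chemical dosing. Detection: ELISA for MMP1. Analysis: upward fitting against DMSO negative control.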

[16] = read-out: TIMP metallopeptidase inhibitor 1 (TIMP1), TIMP1 (gene 7076); assay: BSK_MyoF_TIMP1: BioMAP Diversity Plus: MyoF Assay for TIMP metallopeptidase inhibitor 1 (TIMP1) Biomarker Activity (AID 2284269); details: primary human lung fibroblasts
How it was run: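 ELISA quantified TIMP-1 levels after 24 h dosing of primary human lung fibroblasts, with DMSO as baseline. Parallel SRB total protein staining (0.1% SRB after TCA fixation, 560 nm) flagged overt cytotoxicity.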

[17] = VALA_TUBHUV_Agonist_CellCount: Viability Assessment in the VALA Sciences human Umbilical Vein Endothelial Tubule Formation (TUBHUV) Agonism Assay (AID 2284309; active = hit-call score of the fitted dose curve at least 0.9, where 1 is the maximum)
How it was run: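 HUVEC co-cultured 1:3 with HDF for 3 days in 10 ng/ml VEGF, then compounds added in VEGF medium for a further 3 days (72 h). Nuclear-stain/CD31 imaging cell count. Positive-direction fit versus 0.1% DMSO vehicle.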

[18] = VALA_TUBHUV_Antagonist_CellCount: Viability Assessment in the VALA Sciences human Umbilical Vein Endothelial Tubule Formation (TUBHUV) Antagonism Assay (AID 2284310; active = hit-call score of the fitted dose curve at least 0.9, where 1 is the maximum)
How it was run: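 HUVEC co-cultured with HDF (1:3) 3 days in 10 ng/ml VEGF, then 3 days with compounds in VEGF medium. Fixed, nuclear stain and CD31 immunofluorescence, imaged; cell counts fitted versus 0.1% DMSO, loss of signal read as lower viability.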

[19] = VALA_MIGHUV2_CellCount: Viability Assessment in the VALA Sciences human Umbilical Vein Endothelial Cell Migration (MIGHUV) Assay, Area of Scratch Wound after Recovery (AID 2284314; active = hit-call score of the fitted dose curve at least 0.9, where 1 is the maximum)
How it was run: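 Scratch-wounded HUVEC monolayers received test chemical within 30 min, 6-point concentration response in triplicate, 0.1 % DMSO vehicle. After 24 h wound recovery, fixed cells were Hoechst-stained and nuclei imaged; loss of signal versus DMSO indicates reduced viability.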

Measured: AC50

COP(=O)(OC)OC(Br)C(Cl)(Cl)Br (stereo unspecified)
inactive: [7]
active: [1] 34900 nM | [2] 35.4 µM | [3] 40.9 µM | [4] 23.5 µM | [5] 27 µM | [6] 25.7 µM

CCOP(=O)(NC(C)C)Oc1ccc(SC)c(C)c1 (stereo unspecified)
inactive: [1] | [3] | [4] | [5] | [6] | [7]
active: [2] 33.7 µM | [8] 10.2 µM

CC[C@H](C)[C@H]1O[C@]2(C=C[C@@H]1C)C[C@@H]1C[C@@H](C/C=C(\C)[C@@H](O[C@H]3C[C@H](OC)[C@@H](O[C@H]4C[C@H](OC)[C@@H](NC)[C@H](C)O4)[C@H](C)O3)[C@@H](C)/C=C/C=C3\CO[C@@H]4[C@H](O)C(C)=C[C@@H](C(=O)O1)[C@]34O)O2
active: [1] 932 nM and 1.74 µM | [2] 1.1 µM and 2.22 µM | [3] 1.27 µM | [4] 979 nM and 3.08 µM | [8] 305 nM and 96.9 nM | [5] 1.04 µM and 5.11 µM | [6] 836 nM and 2 µM | [7] 1.14 µM and 2.1 µM

COP(=O)(OC)C(O)C(Cl)(Cl)Cl (stereo unspecified)
inactive: [1] | [2] | [3] | [6] | [7]
active: [4] 5.03 µM | [5] 5.08 µM

COP(=O)(NC(C)=O)SC (stereo unspecified)
inactive: [1] | [2] | [3] | [4] | [8] | [5] | [6] | [7]

S=C1NCCN1
inactive: [1] | [2] | [3] | [4] | [8] | [5] | [6] | [7] | [9] | [10]

CN1COCN(Cc2cnc(Cl)s2)C1=N[N+](=O)[O-]
inactive: [1] | [2] | [3] | [4] | [8] | [5] | [6] | [7]

O=[N+]([O-])c1cc(C(F)(F)F)c(Cl)c([N+](=O)[O-])c1Nc1ncc(C(F)(F)F)cc1Cl
inactive: [17] | [18] | [19]
active: [11] 2.27 µM | [12] 2.2 µM | [13] 20 µM | Decorin, DCN (gene 1634) 5.88 µM | [14] 2.6 µM | [15] 3.25 µM | [16] 3.9 µM | [1] 736 nM | [2] 0.832 µM | [3] 0.601 µM | [4] 1.02 µM | [8] 1.3 µM | [5] 1.13 µM | [6] 1.1 µM | [7] 1.4 µM

CC1=NNC(=O)N(/N=C/c2cccnc2)C1
inactive: [1] | [2] | [3] | [4] | [5] | [6] | [17] | [7] | [9]

C[N+]1(C)CCCCC1
inactive: [1] | [2] | [3] | [4] | [8] | [5] | [6] | [7]

C=C(C)[C@H]1Cc2c(ccc3c2O[C@@H]2COc4cc(OC)c(OC)cc4[C@@H]2C3=O)O1
inactive: [1]
active: [1] 6.2 nM | [2] 244 nM and 3.4 nM | [3] 58 nM and 7.87 nM | [4] 224 nM and 10 nM | [5] 220 nM and 15.5 nM | [6] 0.00141 µM | [7] 267 nM and 1.57 nM

CSC1=N[C@@](C)(c2ccccc2)C(=O)N1Nc1ccccc1
inactive: [1] | [2] | [3] | [4] | [5] | [6] | [7]
